Experimental data as given in PubChem BioAssay (NCATS).
Where “and” joins values, the source holds several entries; their conditions need not be identical. Equal entries are not always repeated. Records with an inconclusive call do not appear. Unmarked numbers belong to inactive results. Calls of active or inactive are those of the source. The call rests on the fitted dose curve; in most records, active means well fitted curve in the direction sought with a large enough effect; inconclusive means small, poorly fitted or top-dose-only effect, or another doubt; inactive means no such curve, though single readings can be large; an effect the other way counts as inactive or inconclusive.

Experiments:
[1] = target: Cellular tumor antigen p53 (Homo sapiens) (UniProt P04637); experiment: Primary qHTS for small molecule compounds that upregulate eGFP-tagged delta133p53alpha (in N-terminal) cells. (AID 2060322); settings: NCI-H358 eGFP-delta133p53alpha fluorescence, 24 h; activation: active compounds read high; further: nearly all actives have a fitted effect of over 75% in size; further: potency means the concentration at half of the fitted maximal effect;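 on activation: cells pre-induced with doxycycline then dosed without doxycycline; 0% = DMSO vehicle and 100% = reference activator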
Cellular tumor antigen p53 (Homo sapiens), sequence (P04637 whole entry, looked up): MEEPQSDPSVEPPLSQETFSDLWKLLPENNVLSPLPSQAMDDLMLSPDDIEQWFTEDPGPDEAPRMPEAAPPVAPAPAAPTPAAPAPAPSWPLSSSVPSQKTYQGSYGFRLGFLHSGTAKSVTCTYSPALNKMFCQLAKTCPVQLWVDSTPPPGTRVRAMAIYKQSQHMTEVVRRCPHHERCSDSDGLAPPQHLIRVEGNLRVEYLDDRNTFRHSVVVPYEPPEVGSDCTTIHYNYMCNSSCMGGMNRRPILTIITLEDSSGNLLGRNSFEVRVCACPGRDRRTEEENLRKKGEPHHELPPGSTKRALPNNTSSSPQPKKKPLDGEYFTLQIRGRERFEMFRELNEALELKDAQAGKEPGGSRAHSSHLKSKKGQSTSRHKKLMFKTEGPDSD
Summary of the method: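 NCI-H358 cells pre-induced 24 h with 10 ng/ml doxycycline for eGFP-delta133p53alpha, plated dox-free and exposed 24 h at 37C to titrated compounds. Fixed, Hoechst-stained; gated GFP peak intensity by laser scanning cytometry, normalized to DMSO (0%) and 57.5 uM 5-azacytidine (100%).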

[2] = target: Aldehyde dehydrogenase, mitochondrial (Homo sapiens) (UniProt P05091); experiment: qHTS for Inhibitors of the Aldehyde Dehydrogenase Family (ALDH2) Primary screen (AID 2061308); settings: ALDH2 enzyme inhibition qHTS, 1536-well; series mostly up to 56 µM;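 further: plate controls were vehicle for no effect and reference inhibitor for full effect; nearly all actives have a fitted effect of over 55% in size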
[3] = target: Retinaldehyde dehydrogenase 3 (Homo sapiens) (UniProt P47895); experiment: qHTS for Inhibitors of the Aldehyde Dehydrogenase Family (ALDH1A3) Primary screen (AID 2061315); settings: ALDH inhibition qHTS; series mostly up to 56 µM;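 further: plate controls were DMSO vehicle for no effect and reference inhibitor for full effect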
[4] = BET inhibitor-based combinations targeting novel dependencies in MECOM-rearranged (r) AML: OCI-AML3 cell line (AID 2202232); settings: CellTiter-Glo luminescence, 48 h; Potency: OCI-AML3 viability; series mostly up to 46 µM; further: nearly all actives have a fitted effect of over 35% in size; further: potency means the concentration at half of the fitted maximal effect
Summary of the method: (§1)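 Cells were plated at 500 per well and exposed to an 11-point dose series of each drug for 48 hr. Viability was measured by CellTiter-Glo luminescence, normalized to DMSO and empty-well controls, and summarized as AUC and per-cell-line Z-AUC.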

[5] = BET inhibitor-based combinations targeting novel dependencies in MECOM-rearranged (r) AML: MV-4-11 cell line (AID 2202233); settings: MV-4-11 AML viability, CellTiter-Glo luminescence, 48 h; series mostly up to 46 µM; further: nearly all actives have a fitted effect of over 45% in size; further: potency means the concentration at half of the fitted maximal effect
Summary of the method: (§2)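 Activity is given as area under the curve and as Z-AUC, mean-centred within each cell line. It comes from 11-point dose curves normalized to DMSO and empty wells. CellTiter-Glo luminescence was read after 48 hr drug exposure of 500 cells/well.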

[6] = BET inhibitor-based combinations targeting novel dependencies in MECOM-rearranged (r) AML: HNT-34 cell line (AID 2202234); settings: HNT-34 AML viability, CellTiter-Glo luminescence, 48 h; series mostly up to 46 µM; further: nearly all actives have a fitted effect of over 35% in size; further: potency means the concentration at half of the fitted maximal effect
Summary of the method: as §2

[7] = BET inhibitor-based combinations targeting novel dependencies in MECOM-rearranged (r) AML: AML-191 cell line (AID 2202236; further: nearly all actives have a fitted effect of over 35% in size; further: potency means the concentration at half of the fitted maximal effect); settings: AML-191 viability, CellTiter-Glo luminescence, 48 h; series mostly up to 46 µM
Summary of the method: as §1

[8] = BET inhibitor-based combinations targeting novel dependencies in MECOM-rearranged (r) AML: AML-194 cell line (AID 2202237; further: nearly all actives have a fitted effect of over 40% in size; further: potency means the concentration at half of the fitted maximal effect); settings: AML-194 (MECOM-r AML) viability, CellTiter-Glo, 48 h; series mostly up to 46 µM
Summary of the method: as §1

[9] = BET inhibitor-based combinations targeting novel dependencies in MECOM-rearranged (r) AML: UCSD-AML1 cell line (AID 2202235); settings: UCSD-AML1 AML cells viability, CellTiter-Glo, 48 h; series mostly up to 46 µM; further: nearly all actives have a fitted effect of over 40% in size; further: potency means the concentration at half of the fitted maximal effect
Summary of the method: as §2

[10] = BET inhibitor-based combinations targeting novel dependencies in MECOM-rearranged (r) AML: SET-2 cell line (AID 2202231); settings: SET-2 AML cells viability, CellTiter-Glo luminescence, 48 h; viability: active compounds read low, concentration not given here;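 further: plate controls were DMSO treated cells for no effect and wells without cells for full effect; nearly all actives have a fitted effect of over 35% in size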
Summary of the method: as §1

| SMILES | activation [1] | activity change, negative = inhibition [2] | activity change, negative = inhibition [3] | Potency [4] | Potency [5] | Potency [6] | Potency [7] | Potency [8] | Potency [2] | Potency [3] | Potency [1] | Potency [9] | viability [10] [%] |
| --- | --- | --- | --- | --- | --- | --- | --- | --- | --- | --- | --- | --- | --- |
| CC(=O)c1c(C)c2cnc(Nc3ccc(N4CCNCC4)cn3)nc2n(C2CCCC2)c1=O | 46.5% and -19.6% | 10.9% [at 5.59 µM] | -7.36% [at 5.59 µM] | 20.9 µM (active) | 6.61 µM (active) | 16.6 µM (active) | 16.6 µM (active) | 14.8 µM (active) | – | – | – | – | – |
| NC(=O)c1c(OCc2c(F)cc(Br)cc2F)nsc1NC(=O)NCCCCN1CCCC1 | 9.77% | – | – | 20.9 µM (active) | 20.9 µM (active) | 23.5 µM (active) | 26.3 µM (active) | 26.3 µM (active) | inactive | inactive | – | – | – |
| CCS(=O)(=O)c1cccc(-c2cc(C(=O)NC3CCN(C)CC3)c(C)c3[nH]c4ncc(C)cc4c23)c1 | – | – | – | 1.48 µM (active) | 0.0934 µM (active) | 0.235 µM (active) | 3.72 µM (active) | – | inactive | inactive | 12.2 µM (active) and 5.88 µM (active) | – | – |
| Cc1nc(-c2cccnc2)sc1C(=O)Nc1ccccc1-c1cn2c(CN3CCOCC3)csc2n1 | 17.9% | – | – | inactive | inactive | inactive | inactive | inactive | inactive | inactive | – | inactive | – |
| CC1=C(CO)C(=O)O[C@@H]([C@@H](C)[C@H]2CC[C@H]3[C@@H]4C[C@H]5O[C@]56[C@@H](O)C=CC(=O)[C@]6(C)[C@H]4CC[C@]23C)C1 | – | – | – | 0.742 µM (active) | 0.662 µM (active) | 0.118 µM (active) | 0.372 µM (active) | 0.372 µM (active) | inactive | inactive | 1.47 µM (active) | 0.417 µM (active) | – |
| Clc1ccc(C2(c3ccc(-c4cn[nH]c4)cc3)CCNCC2)cc1 | -10.3% and 1.79% | – | – | 18.6 µM (active) | 4.17 µM (active) | 5.25 µM (active) | 18.6 µM (active) | 20.9 µM (active) | inactive | inactive | – | 18.6 µM (active) | – |
| CC(C)(O)CC(=O)NCCn1ccc2ncnc(Nc3ccc(Oc4cccc(C(F)(F)F)c4)c(Cl)c3)c21 | – | – | – | 16.6 µM (active) | 13.2 µM (active) | 14.8 µM (active) | 16.6 µM (active) | – | inactive | inactive | 24.3 µM (active) | 14.8 µM (active) | – |
| COc1cc(N2CCC(N3CCN(C)CC3)CC2)ccc1Nc1ncc(Cl)c(Nc2ccccc2P(C)(C)=O)n1 | – | – | – | 0.742 µM (active) | 0.0186 µM (active) | 0.934 µM (active) | – | – | inactive | inactive | 3.01 µM (active) | 0.742 µM (active) | – |
| CS(=O)(=O)CCNCc1ccc(-c2ccc3ncnc(Nc4ccc(OCc5cccc(F)c5)c(Cl)c4)c3c2)o1 | – | – | – | 23.5 µM (active) | 18.6 µM (active) | 3.72 µM (active) | 26.3 µM (active) | – | inactive | inactive | 26.9 µM (active) | inactive | – |
| COc1cc2c(N3CCN(C(=O)Nc4ccc(OC(C)C)cc4)CC3)ncnc2cc1OCCCN1CCCCC1 | 54% and 21.4% | – | – | – | – | – | – | 23.5 µM (active) | inactive | inactive | – | – | 95.3 |
| C[C@@H]1COCCN1c1cc(=O)n2c(n1)N(Cc1cncc(Cl)c1)[C@H](C(F)(F)F)CC2 | -34.6% | – | – | inactive | inactive | inactive | – | inactive | inactive | inactive | – | – | – |
| O=C1CCCC2=C1C(c1[nH]ncc1Cl)N=C(Nc1nc3ccccc3o1)N2 (centres undefined) | -17.4% and 19.7% | – | – | – | – | – | – | inactive | inactive | inactive | – | – | 78.9 |
| CS(=O)(=O)c1ccc(Oc2cc(F)cc(C#N)c2)c2c1[C@H](O)C(F)(F)C2 | -20.7% | – | – | inactive | inactive | inactive | inactive | – | inactive | inactive | – | inactive | – |
| Cc1cc(Nc2cc(N3CCN(C)CC3)nc(Sc3ccc(NC(=O)C4CC4)cc3)n2)n[nH]1 | 60.2% | – | – | 0.662 µM (active) | 0.132 µM (active) | 0.235 µM (active) | 0.662 µM (active) | 0.934 µM (active) | inactive | inactive | – | 4.68 µM (active) | – |
| COc1ccc(Cl)c(Nc2ncnc3cc(OCC4CCN(C)CC4)c(OC)cc23)c1 | – | – | – | 29.5 µM (active) | 5.9 µM (active) | 0.742 µM (active) | 23.5 µM (active) | – | inactive | inactive | 6.01 µM (active) | inactive | – |
| C#Cc1cccc(Nc2ncnc3cc(OC)c(OCCCCCCC(=O)NO)cc23)c1 | – | – | – | 1.05 µM (active) | 0.296 µM (active) | 0.934 µM (active) | 1.05 µM (active) | 2.09 µM (active) | inactive | inactive | 8.63 µM (active) and 5.36 µM (active) and 544 nM (active) | 1.18 µM (active) | – |
